Assay results from the supplement of paper PMC12282887.
± gives the standard deviation of the averaged measurements.

What was measured:
Assay in all cases: promoter activity interaction Z-score (Lux/OD deviation from empty-vector control); higher = stronger promoter induction by the compound
[1] = tested on: E. coli BW25113 ompFp lux reporter
Summary of the method: (§1)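 Wild-type E. coli BW25113 and three single-gene deletion strains, each carrying a low-copy luxCDABE promoter reporter, were grown at 37°C in 40 µl LB Lennox per well of a 384-well plate. Every compound was applied at four 1:2 dilutions in biological duplicates, and OD600 and luminescence were read every 30 min for 12 h. Integration covered 0–8 h for wild type and 1–9 h for deletion strains, and wells under 10% of the median growth value were removed. Scores are Z-transformed residuals of growth-normalised luminescence fitted against a control.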

[2] = tested on: E. coli BW25113 robp lux reporter
Summary of the method: as §1

[3] = tested on: E. coli BW25113 soxSp lux reporter
Summary of the method: as §1

[4] = tested on: E. coli BW25113 tolCp lux reporter
Summary of the method: as §1

[5] = tested on: E. coli BW25113 acrABp lux reporter
Summary of the method: as §1

[6] = tested on: E. coli BW25113 marRABp lux reporter
Summary of the method: as §1

[7] = tested on: E. coli BW25113 micFp lux reporter
Summary of the method: as §1

[8] = 0.23 µg/ml, genetic background: wild type
[9] = 0.23 µg/ml, genetic background: ΔmarA
[10] = 0.23 µg/ml, genetic background: Δrob
[11] = 0.23 µg/ml, genetic background: ΔsoxS
[12] = 0.47 µg/ml, genetic background: wild type
[13] = 0.47 µg/ml, genetic background: ΔmarA
[14] = 0.47 µg/ml, genetic background: Δrob
[15] = 0.47 µg/ml, genetic background: ΔsoxS
[16] = 0.12 µg/ml, genetic background: wild type
[17] = 0.12 µg/ml, genetic background: ΔmarA
[18] = 0.12 µg/ml, genetic background: Δrob
[19] = 0.12 µg/ml, genetic background: ΔsoxS
[20] = 0.94 µg/ml, genetic background: ΔmarA
[21] = 0.94 µg/ml, genetic background: wild type
[22] = 0.94 µg/ml, genetic background: Δrob
[23] = 0.11 µg/ml, genetic background: wild type
[24] = 0.11 µg/ml, genetic background: ΔmarA
[25] = 0.11 µg/ml, genetic background: Δrob
[26] = 0.11 µg/ml, genetic background: ΔsoxS
[27] = 0.46 µg/ml, genetic background: wild type
[28] = 0.46 µg/ml, genetic background: ΔmarA
[29] = 0.46 µg/ml, genetic background: Δrob
[30] = 0.46 µg/ml, genetic background: ΔsoxS

Structure (SMILES): NC[C@H]1O[C@H](O[C@H]2[C@H](O)[C@@H](O[C@H]3O[C@H](CO)[C@@H](O)[C@H](N)[C@H]3O)[C@H](N)C[C@@H]2N)[C@H](N)C[C@@H]1O [Tobramycin]
- promoter activity interaction Z-score [1, 8]: -0.622 ± 0.16
- promoter activity interaction Z-score [1, 9]: -0.759 ± 0.15
- promoter activity interaction Z-score [1, 10]: -0.556 ± 0.035
- promoter activity interaction Z-score [1, 11]: -0.0491 ± 0.17
- promoter activity interaction Z-score [1, 12]: -0.491 ± 0.36
- promoter activity interaction Z-score [1, 13]: -0.148 ± 0.12
- promoter activity interaction Z-score [1, 14]: -0.134 ± 0.25
- promoter activity interaction Z-score [1, 15]: -0.273 ± 0.14
- promoter activity interaction Z-score [2, 16]: 0.0204 ± 0.029
- promoter activity interaction Z-score [2, 17]: -0.389 ± 0.14
- promoter activity interaction Z-score [2, 18]: -0.392 ± 0.68
- promoter activity interaction Z-score [2, 19]: -0.688 ± 0.16
- promoter activity interaction Z-score [2, 8]: -0.193 ± 0.42
- promoter activity interaction Z-score [2, 9]: -0.587 ± 0.68
- promoter activity interaction Z-score [2, 10]: -0.421 ± 0.28
- promoter activity interaction Z-score [2, 11]: -0.277 ± 0.056
- promoter activity interaction Z-score [2, 12]: 0.112 ± 0.36
- promoter activity interaction Z-score [2, 13]: 0.0227 ± 0.29
- promoter activity interaction Z-score [2, 14]: -0.0785 ± 0.74
- promoter activity interaction Z-score [2, 15]: -0.163 ± 0.8
- promoter activity interaction Z-score [2, 20]: -0.438
- promoter activity interaction Z-score [3, 16]: -0.268 ± 0.23
- promoter activity interaction Z-score [3, 17]: -0.327 ± 0.091
- promoter activity interaction Z-score [3, 18]: -0.404 ± 0.1
- promoter activity interaction Z-score [3, 19]: -0.552 ± 0.76
- promoter activity interaction Z-score [3, 8]: -0.406 ± 0.046
- promoter activity interaction Z-score [3, 9]: -0.398 ± 0.089
- promoter activity interaction Z-score [3, 10]: -0.3823 ± 0.0022
- promoter activity interaction Z-score [3, 11]: -0.224 ± 0.31
- promoter activity interaction Z-score [3, 12]: -0.337 ± 0.16
- promoter activity interaction Z-score [3, 13]: -0.48 ± 0.096
- promoter activity interaction Z-score [3, 14]: -0.274 ± 0.22
- promoter activity interaction Z-score [3, 15]: -0.474 ± 0.4
- promoter activity interaction Z-score [3, 21]: -0.762
- promoter activity interaction Z-score [3, 22]: -0.904
- promoter activity interaction Z-score [4, 16]: -0.242 ± 0.84
- promoter activity interaction Z-score [4, 17]: -0.0707 ± 0.59
- promoter activity interaction Z-score [4, 18]: -0.601 ± 1.1
- promoter activity interaction Z-score [4, 19]: -1.14 ± 0.68
- promoter activity interaction Z-score [4, 8]: -0.456 ± 0.35
- promoter activity interaction Z-score [4, 9]: -1.13 ± 0.17
- promoter activity interaction Z-score [4, 10]: -0.0625 ± 1.8
- promoter activity interaction Z-score [4, 11]: 0.772 ± 0.56
- promoter activity interaction Z-score [4, 12]: -0.509 ± 0.71
- promoter activity interaction Z-score [4, 13]: -0.277 ± 0.22
- promoter activity interaction Z-score [4, 14]: 1.06 ± 1.1
- promoter activity interaction Z-score [4, 15]: 0.0909 ± 0.58
- promoter activity interaction Z-score [4, 21]: -0.901 ± 0.46
- promoter activity interaction Z-score [4, 20]: -0.459
- promoter activity interaction Z-score [4, 22]: -0.895 ± 0.19
- promoter activity interaction Z-score ([4]; 0.94 µg/ml, genetic background: ΔsoxS): -0.128 ± 1

Structure (SMILES): N[C@@H](C(=O)N[C@@H]1C(=O)N2C(C(=O)O)=C(Cl)CS[C@H]12)c1ccccc1 [Cefaclor]
- promoter activity interaction Z-score [5, 23]: -0.0672 ± 0.0046
- promoter activity interaction Z-score [5, 24]: 0.0667 ± 0.63
- promoter activity interaction Z-score [5, 25]: -0.0825 ± 0.022
- promoter activity interaction Z-score [5, 26]: 0.202 ± 0.33
- promoter activity interaction Z-score [5, 8]: 0.0822 ± 0.27
- promoter activity interaction Z-score [5, 9]: -0.226 ± 0.26
- promoter activity interaction Z-score [5, 10]: -0.0254 ± 0.2
- promoter activity interaction Z-score [5, 11]: 0.108 ± 0.18
- promoter activity interaction Z-score [5, 27]: -0.327 ± 0.23
- promoter activity interaction Z-score [5, 28]: 0.267 ± 0.91
- promoter activity interaction Z-score [5, 29]: 0.0322 ± 0.2
- promoter activity interaction Z-score [5, 30]: 0.0468 ± 0.32
- promoter activity interaction Z-score [6, 23]: -0.22 ± 0.046
- promoter activity interaction Z-score [6, 24]: -0.342 ± 0.017
- promoter activity interaction Z-score [6, 25]: 0.00564 ± 0.3
- promoter activity interaction Z-score [6, 26]: 0.0816 ± 0.011
- promoter activity interaction Z-score [6, 8]: 0.101 ± 0.062
- promoter activity interaction Z-score [6, 9]: -0.215 ± 0.016
- promoter activity interaction Z-score [6, 10]: -0.0669 ± 0.059
- promoter activity interaction Z-score [6, 11]: -0.244 ± 0.22
- promoter activity interaction Z-score [6, 27]: -0.245 ± 0.15
- promoter activity interaction Z-score [6, 28]: 0.298 ± 0.42
- promoter activity interaction Z-score [6, 29]: 0.0148 ± 0.0067
- promoter activity interaction Z-score [6, 30]: -0.145 ± 0.23
- promoter activity interaction Z-score [7, 23]: -0.186 ± 0.14
- promoter activity interaction Z-score [7, 24]: -0.0579 ± 0.053
- promoter activity interaction Z-score [7, 25]: -0.0069 ± 0.16
- promoter activity interaction Z-score [7, 26]: -0.168 ± 0.014
- promoter activity interaction Z-score [7, 8]: 0.286 ± 0.18
- promoter activity interaction Z-score [7, 9]: 0.0237 ± 0.12
- promoter activity interaction Z-score [7, 10]: -0.137 ± 0.035
- promoter activity interaction Z-score [7, 11]: -0.23 ± 0.11
- promoter activity interaction Z-score [7, 27]: -0.0523 ± 0.022
- promoter activity interaction Z-score [7, 28]: -0.0548 ± 0.1
- promoter activity interaction Z-score [7, 29]: 0.072 ± 0.35
- promoter activity interaction Z-score [7, 30]: 0.0997 ± 0.0034
- promoter activity interaction Z-score [1, 23]: -0.0486 ± 0.033
- promoter activity interaction Z-score [1, 24]: 0.00202 ± 0.074
- promoter activity interaction Z-score [1, 25]: -0.037 ± 0.097
- promoter activity interaction Z-score [1, 26]: 0.00353 ± 0.4
- promoter activity interaction Z-score [1, 8]: 0.205 ± 0.32
- promoter activity interaction Z-score [1, 9]: -0.158 ± 0.14
- promoter activity interaction Z-score [1, 10]: 0.0924 ± 0.14
- promoter activity interaction Z-score [1, 11]: -0.0604 ± 0.083
- promoter activity interaction Z-score [1, 27]: -0.3379 ± 0.00077
- promoter activity interaction Z-score [1, 28]: 0.243 ± 0.29
- promoter activity interaction Z-score [1, 29]: 0.261 ± 0.15
- promoter activity interaction Z-score [1, 30]: 0.0432 ± 0.23
- promoter activity interaction Z-score [2, 23]: 0.143 ± 0.35
- promoter activity interaction Z-score [2, 24]: -0.548 ± 0.49
- promoter activity interaction Z-score [2, 25]: -0.0741 ± 0.49
- promoter activity interaction Z-score [2, 26]: -0.204 ± 0.27
- promoter activity interaction Z-score [2, 8]: 0.403 ± 0.76
- promoter activity interaction Z-score [2, 9]: -0.533 ± 0.12
- promoter activity interaction Z-score [2, 10]: -0.17 ± 0.038
- promoter activity interaction Z-score [2, 11]: 0.0114 ± 0.73
- promoter activity interaction Z-score [2, 27]: -0.312 ± 0.44
- promoter activity interaction Z-score [2, 28]: -0.025 ± 0.62
- promoter activity interaction Z-score [2, 29]: -0.475 ± 0.67
- promoter activity interaction Z-score [2, 30]: -0.073 ± 1.2
- promoter activity interaction Z-score [3, 23]: 0.0812 ± 0.014
- promoter activity interaction Z-score [3, 24]: 0.114 ± 0.011
- promoter activity interaction Z-score [3, 25]: 0.166 ± 0.057
- promoter activity interaction Z-score [3, 26]: 0.145 ± 0.29
- promoter activity interaction Z-score [3, 8]: 0.222 ± 0.12
- promoter activity interaction Z-score [3, 9]: 0.143 ± 0.22
- promoter activity interaction Z-score [3, 10]: 0.159 ± 0.22
- promoter activity interaction Z-score [3, 11]: 0.00336 ± 0.19
- promoter activity interaction Z-score [3, 27]: -0.146 ± 0.12
- promoter activity interaction Z-score [3, 28]: -0.0654 ± 0.045
- promoter activity interaction Z-score [3, 29]: 0.255 ± 0.11
- promoter activity interaction Z-score [3, 30]: -0.0397 ± 0.37
- promoter activity interaction Z-score [4, 23]: -0.564 ± 0.28
- promoter activity interaction Z-score [4, 24]: 0.134 ± 0.67
- promoter activity interaction Z-score [4, 25]: 0.613 ± 0.26
- promoter activity interaction Z-score [4, 26]: -0.636 ± 0.056
- promoter activity interaction Z-score [4, 8]: 0.674 ± 0.6
- promoter activity interaction Z-score [4, 9]: -0.149 ± 1.3
- promoter activity interaction Z-score [4, 10]: 0.0751 ± 0.037
- promoter activity interaction Z-score [4, 11]: -0.124 ± 0.055
- promoter activity interaction Z-score [4, 27]: -0.115 ± 0.33
- promoter activity interaction Z-score [4, 28]: -0.727 ± 1.3
- promoter activity interaction Z-score [4, 29]: -0.374 ± 0.56
- promoter activity interaction Z-score [4, 30]: -0.124 ± 0.67
